# According to PubChem BioAssay AID1159580 (chemical genetic matrix, 2015):
# About 2,000 (36%) of roughly 5,500 compounds were called active. Not shown: some 18% with an inconclusive outcome. Some of the results follow. Unmarked numbers belong to inactive results. Cut-off read from the data, not from the text of the source: active = normalized growth mostly below about 0.91 (no sharp cut-off); inconclusive = no clear call, values can overlap the other calls; inactive = mostly above about 0.92.
# Experiment: chemical genetic growth profiling, strain panel (AID 1159580);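 note: tested at 20 µM; growth read once vehicle control cultures reached saturation at 30 °C; 1 = growth at the plate median or of vehicle wells; lower values mean less growth of the strain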
# Conditions: S. cerevisiae deletion strains, growth OD
compound,measurement,setting,value
CC(=O)C(Sc1nc2ccccc2s1)C(C)=O,normalized growth,"locus YAR019C, strain CDC15, hits give low values",0.896
same,normalized growth,"locus YBL105C, strain PKC1, hits give low values",0.919
same,normalized growth,"locus YBR135W, strain CKS1, hits give low values",0.915
same,normalized growth,"locus YBR136W, strain MEC1, hits give low values",0.923
same,normalized growth,"locus YBR160W, strain CDC28, hits give low values",0.909
same,normalized growth,"locus YDL017W, strain CDC7, hits give low values",0.919
same,normalized growth,"locus YDL028C, strain MPS1, hits give low values",0.906
same,normalized growth,"locus YDL101C, strain DUN1, hits give low values",0.979
same,normalized growth,"locus YDL108W, strain KIN28, hits give low values",0.93
same,normalized growth,"locus YDL132W, strain cdc53, hits give low values",0.91
same,normalized growth,"locus YDL214C, strain PRR2, hits give low values",0.713
same,normalized growth,"locus YDR052C, strain DBF4, hits give low values",0.916
same,normalized growth,"locus YDR054C, strain cdc34, hits give low values",0.906
same,normalized growth,"locus YDR226W, strain ADK1, hits give low values",0.937
same,normalized growth,"locus YDR477W, strain SNF1, hits give low values",0.778
same,normalized growth,"locus YER123W, strain YCK3, hits give low values",0.595 (active)
same,normalized growth,"locus YER133W, strain GLC7, hits give low values",0.812
same,normalized growth,"locus YFL009W, strain cdc4, hits give low values",0.892
same,normalized growth,"locus YFL029C, strain CAK1, hits give low values",0.9
same,normalized growth,"locus YFR003C, strain YPI1, hits give low values",0.926
same,normalized growth,"locus YFR019W, strain FAB1, hits give low values",0.836
same,normalized growth,"locus YFR028C, strain CDC14, hits give low values",0.922
same,normalized growth,"locus YGR040W, strain KSS1, hits give low values",0.798
same,normalized growth,"locus YGR052W, strain FMP48, hits give low values",0.667
same,normalized growth,"locus YGR092W, strain DBF2, hits give low values",0.343 (active)
same,normalized growth,"locus YHR030C, strain SLT2, hits give low values",0.63 (active)
same,normalized growth,"locus YHR079C, strain IRE1, hits give low values",0.547
same,normalized growth,"locus YHR082C, strain KSP1, hits give low values",0.785
same,normalized growth,"locus YHR205W, strain SCH9, hits give low values",0.948
same,normalized growth,"locus YIL147C, strain SLN1, hits give low values",0.921
same,normalized growth,"locus YJL095W, strain BCK1, hits give low values",0.521
same,normalized growth,"locus YJL128C, strain PBS2, hits give low values",0.918
same,normalized growth,"locus YJL157C, strain FAR1, hits give low values",0.68 (active)
same,normalized growth,"locus YJR016C, strain ILV3, hits give low values",0.916
same,normalized growth,"locus YJR066W, strain TOR1 (second series), hits give low values",0.795
same,normalized growth,"locus YJR066W, strain TOR1, hits give low values",0.682
same,normalized growth,"locus YKL048C, strain ELM1, hits give low values",0.929
same,normalized growth,"locus YKL067W, strain YNK1, hits give low values",0.694 (active)
same,normalized growth,"locus YKL101W, strain HSL1, hits give low values",0.866
same,normalized growth,"locus YKL193C, strain SDS22, hits give low values",0.907
same,normalized growth,"locus YKL203C, strain TOR2, hits give low values",0.879
same,normalized growth,"locus YLR113W, strain HOG1, hits give low values",0.591 (active)
same,normalized growth,"locus YLR133W, strain CKI1, hits give low values",0.765
same,normalized growth,"locus YLR403W, strain SFP1, hits give low values",0.764
same,normalized growth,"locus YML070W, strain DAK1, hits give low values",0.699
same,normalized growth,"locus YMR001C, strain CDC5, hits give low values",0.91
same,normalized growth,"locus YMR205C, strain PFK2 (second series), hits give low values",0.749
same,normalized growth,"locus YMR277W, strain FCP1, hits give low values",0.892
same,normalized growth,"locus YNL006W, strain LST8, hits give low values",0.901 (active)
same,normalized growth,"locus YNL020C, strain ARK1, hits give low values",0.739
same,normalized growth,"locus YNL161W, strain CBK1, hits give low values",0.906
same,normalized growth,"locus YNL183C, strain NPR1, hits give low values",0.561 (active)
same,normalized growth,"locus YNL207W, strain RIO2, hits give low values",0.937
same,normalized growth,"locus YNL222W, strain SSU72, hits give low values",0.907
same,normalized growth,"locus YNL307C, strain MCK1 (second series), hits give low values",0.807
same,normalized growth,"locus YOL078W, strain AVO1, hits give low values",0.908
same,normalized growth,"locus YOL136C, strain PFK27, hits give low values",0.694
same,normalized growth,"locus YOR061W, strain CKA2, hits give low values",0.752
same,normalized growth,"locus YOR119C, strain RIO1, hits give low values",0.827
same,normalized growth,"locus YOR231W, strain MKK1, hits give low values",0.591
same,normalized growth,"locus YOR329C, strain SCD5, hits give low values",0.925
same,normalized growth,"locus YPL031C, strain PHO85, hits give low values",0.729
same,normalized growth,"locus YPL153C, strain RAD53, hits give low values",0.734
same,normalized growth,"locus YPL204W, strain HRR25, hits give low values",0.757
same,normalized growth,"locus YPL209C, strain IPL1, hits give low values",0.914
same,normalized growth,"locus YPL256C, strain CLN2, hits give low values",0.6 (active)
same,normalized growth,"locus YPR025C, strain CCL1, hits give low values",0.916
same,normalized growth,"locus YPR106W, strain ISR1, hits give low values",0.945
same,normalized growth,"locus YPR111W, strain DBF20, hits give low values",0.946
same,normalized growth,"strain NNK1, hits give low values",0.948
same,normalized growth,"strain TSCII, hits give low values",0.891
